Test results as given in PubChem BioAssay (EPA / NIEHS).
Results filed as inconclusive are left out. Active and inactive are the calls of the source. The calls were made as follows, unless noted: active = hit-call score of the fitted dose curve at least 0.9, where 1 is the maximum; inconclusive = response in the unintended direction; inactive = score below 0.9.

Tests used:
[1] = CCTE_Harrill_HTTr_Viability_MCF7: CCTE's 6-hour Cell Viability Assessment for the High-Throughput Transcriptomics (HTTr) Platform, in MCF-7 cells cultured in DMEM + 10% fetal bovine serum, Harrill Lab (AID 2284010; active = hit-call score of the fitted dose curve at least 0.9, where 1 is the maximum; inactive = score below 0.9)
Procedure, shortened: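 Propidium iodide exclusion, imaged by high-content analysis, gauged viability after a six-hour exposure across eight concentrations. Cells were MCF-7 grown in DMEM with 10% fetal bovine serum; fits run in both directions against DMSO.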

[2] = CCTE_Harrill_HTTr_Apoptosis_MCF7: CCTE's 6-hour Apoptosis Assessment for the High-Throughput Transcriptomics (HTTr) Platform, in MCF-7 cells cultured in DMEM + 10% fetal bovine serum, Harrill Lab (AID 2284011; active = hit-call score of the fitted dose curve at least 0.9, where 1 is the maximum; inactive = score below 0.9)
Procedure, shortened: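 Read-out: CellEvent Caspase 3/7 Green signal by high content imaging, gain-of-signal indicating apoptosis. MCF-7 cells, DMEM + 10% FBS, eight-point dilution series, 6 h exposure. Curves fitted bidirectionally relative to DMSO negative control.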

[3] = CCTE_Harrill_HTTr_CellCount_MCF7: CCTE's Cell Proliferation Assessment for the High-Throughput Transcriptomics (HTTr) Platform, Harrill Lab (AID 2284012);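 also: cells exposed to compound for six hours; intended direction is loss of nuclei count meaning fewer cells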
Procedure, shortened: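 Cell count from high-content imaging of Hoechst-labeled nuclei serves as viability/growth readout. Chemicals were applied to MCF-7 cells in eight concentrations for six hours, with fitting in both directions relative to DMSO.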

[4] = CCTE_Mundy_HCI_Cortical_Synap_Neur_Matur_BPCount: CCTE's Synaptogenesis and Neurite Maturation Assay in rat cortical cells for Branch Point Count, Mundy Lab (AID 2284211; active = hit-call score of the fitted dose curve at least 0.9, where 1 is the maximum; inactive = score below 0.9)
Procedure, shortened: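 HCI read-out of branch points from MAP2/synaptophysin/Hoechst immunofluorescence; rat cortical cultures, AraC DIV 5, dosing DIV 7, fixed DIV 12; fit in positive direction vs DMSO baseline.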

[5] = CCTE_Mundy_HCI_Cortical_NOG_NeuriteCount: CCTE's Neurite Outgrowth Assay in rat cortical cells for Neurite Count, Mundy Lab (AID 2284212; active = hit-call score of the fitted dose curve at least 0.9, where 1 is the maximum; inactive = score below 0.9;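 also: cells fixed about two days after chemical exposure began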)
Procedure, shortened: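 Rat cortical primary cells; compound added 2 h post-plating, 1/10 dilution of working solution. Anti-betaIII-tubulin/AF488 ICC; ArrayScan neurite count vs DMSO.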

[6] = CCTE_Mundy_HCI_Cortical_Synap_Neur_Matur_NeuriteCount: CCTE's Synaptogenesis and Neurite Maturation Assay in rat cortical cells for Neurite Count, Mundy Lab (AID 2284222; active = hit-call score of the fitted dose curve at least 0.9, where 1 is the maximum; inactive = score below 0.9)
Procedure, shortened: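 Primary rat cortical cells were plated, treated with AraC at DIV 5, then exposed to chemicals from DIV 7 through DIV 12. After fixation and immunostaining for MAP2 and synaptophysin, imaging quantified neurites, with DMSO as the negative control.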

[7] = CCTE_Mundy_HCI_hNP1_Pro_ResponderAvgInten: CCTE's Proliferation Assay in human neuroprogenitor cells, Mundy Lab (AID 2284224);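 also: human neural progenitor cells hNP1 derived from WA09 embryonic stem cells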
Procedure, shortened: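 Human neuroprogenitors (hNP1, WA09 lineage) receive test chemical after 40 to 44 hours of attachment. A four-hour BrdU pulse begins twenty hours later, followed by fixation and high content imaging; signal is referenced to DMSO controls.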

[8] = CCTE_Mundy_HCI_Cortical_NOG_NeuronCount: CCTE's Neurite Outgrowth Assay in rat cortical cells for Neuron Count, Mundy Lab (AID 2284236);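 also: neurons counted by imaging betaIII-tubulin and Hoechst stained cortical cells; cells exposed to compound for about 48 hours before fixation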
Procedure, shortened: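 Read-out: neuron number by high-content imaging of betaIII-tubulin (Alexa Fluor-488) and Hoechst-labelled rat primary cortical cells.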

[9] = CCTE_Mundy_HCI_Cortical_NOG_BPCount: CCTE's Neurite Outgrowth Assay in rat cortical cells for Branch Point Count, Mundy Lab (AID 2284237; active = hit-call score of the fitted dose curve at least 0.9, where 1 is the maximum; inactive = score below 0.9;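 as to AC50: branch points counted about two days after chemical exposure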)
Procedure, shortened: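 Measured 50.33 h after dosing, this morphology endpoint uses rat primary cortical cultures labelled for betaIII-tubulin. Branch points are quantified by high-content imaging, with DMSO as negative control and baseline.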

[10] = CCTE_Mundy_HCI_hNP1_CellTiter: CCTE's Cell Titer-Glo 2 Assay in human neuroprogenitor cells for Viability, Mundy Lab (AID 2284241);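 as to AC50: a hit is a drop in ATP luminescence versus DMSO meaning reduced viability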
Procedure, shortened: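 Measures ATP content in human neural progenitors derived from WA09 embryonic cells. Read-out at 26.5 hours after dosing, with DMSO serving as the negative control and baseline.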

[11] = CCTE_Mundy_HCI_Cortical_Synap_Neur_Matur_NeuronCount: CCTE's Synaptogenesis and Neurite Maturation Assay in rat cortical cells for Neuron Count, Mundy Lab (AID 2284242);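 as to AC50: hits reduce neuron count versus DMSO baseline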
Procedure, shortened: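 Neuron counts come from automated high-content imaging of Hoechst nuclei and MAP2/synaptophysin immunostaining at DIV 12, with loss of signal judged against DMSO. Cultures of rat cortical cells had glial growth arrested by AraC at DIV 5; chemical exposure began DIV 7.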

[12] = IUF_NPC5_oligodendrocyte_differentiation_120hr: Leibniz Research Institute for Environmental Medicine (IUF) 120-hour Oligodendrocyte Differentiation Assay (NPC5) (AID 2284304);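 also: primary human fetal neural progenitor spheres plated to migrate and differentiate; share of O4-positive cells among Hoechst nuclei found by CNN image analysis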
Procedure, shortened: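 hNPC spheres, fetal cortex GW 16-19; PDL/laminin, DMEM:F12 3:1 + 1% N2, 37C/5% CO2; 7 concentrations + solvent control, 5 d exposure, half-change day 3. Readout: %O4+ of Hoechst+ nuclei in migration area, CNN classification; DMSO baseline.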

[13] = IUF_NPC4_neurite_area_120hr: Leibniz Research Institute for Environmental Medicine (IUF) 120-hour Neuronal Morphology Assay for Neurite Area (NPC4) (AID 2284305)
Procedure, shortened: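 Endpoint at 120 h: automated imaging of TUBB3/Hoechst-stained differentiating human neural progenitor spheres, neurite area per neuron from skeletonization. DMSO solvent control, not above 0.1%, set the baseline; medium was half-replaced on day 3.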

[14] = UKN5_HCS_SBAD2_cell_viability: Viability Assessment in the University of Konstanz (UKN) Leist Lab Neurite Outgrowth Assay in human iPSC-derived immature Dorsal Root Ganglia Neurons (UKN5) (AID 2284056; active = hit-call score of the fitted dose curve at least 0.9, where 1 is the maximum; inactive = score below 0.9)
Procedure, shortened: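 iPSC-derived immature peripheral neurons (SBAD2) seeded on Matrigel with CHIR99021, SU5402 and DAPT, dosed 1 h later for 24 h. Viability from Hoechst H-33342 and calcein-AM live staining, high-content imaging; bidirectional fit versus DMSO.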

[15] = UKN5_HCS_SBAD2_neurite_outgrowth: University of Konstanz (UKN) Leist Lab Neurite Outgrowth Assay in human iPSC-derived immature Dorsal Root Ganglia Neurons (UKN5) (AID 2284070; active = hit-call score of the fitted dose curve at least 0.9, where 1 is the maximum; inactive = score below 0.9); conditions: actives raise or lower the signal
Procedure, shortened: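 Neurite area from calcein-AM high-content images after 24 h exposure (staining included), with H-33342 for viability, fitted both directions against DMSO. Cells: thawed immature SBAD2 peripheral neurons, 100.000 cells/cm2, with CHIR99021, SU5402, DAPT; dosing 1 h after seeding.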

[16] = UKN4_HCS_LUHMES_neurite_outgrowth: University of Konstanz (UKN) Leist Lab Neurite Outgrowth Assay in human LUHMES cells (UKN4) (AID 2284206; active = hit-call score of the fitted dose curve at least 0.9, where 1 is the maximum; inactive = score below 0.9); conditions: actives raise or lower the signal
Procedure, shortened: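 After 24 h compound treatment beginning shortly after replating of 2-day-differentiated LUHMES cells, calcein-AM and H-33342 live staining allowed high-content imaging of neurite area and viability. Fitted bidirectionally against DMSO.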

[17] = IUF_NPC1_cytotoxicity_72hr: Cytotoxicity Assessment at 72 hours in the Leibniz Research Institute for Environmental Medicine (IUF) Neural Progenitor Cell Proliferation Assay (NPC1) (AID 2284332);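 also: rising LDH signal means more cytotoxicity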
Procedure, shortened: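 Cytotoxicity by LDH membrane-integrity assay on medium supernatants, fluorescence via resazurin reduction, after 3-day single exposure of primary hNPC spheres at 37C, pH 7.2-7.6 with growth factors. Fitted upward against baseline.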

[18] = CCTE_Mundy_HCI_iCellGluta_NOG_NeuriteLength: CCTE's Neurite Outgrowth Assay in iCellGluta cells for Neurite Length, Mundy Lab (AID 2284318)
Procedure, shortened: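 Automated high-content imaging of betaIII-tubulin (Alexa Fluor-488) and Hoechst-stained cells gave neurite length, normalized to the DMSO baseline.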

[19] = CCTE_Mundy_HCI_iCellGluta_NOG_NeuronCount: CCTE's Neurite Outgrowth Assay in iCellGluta cells for Neuron Count, Mundy Lab (AID 2284340);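 also: cells fixed about 48 h after compound addition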
Procedure, shortened: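 Neuron count read by automated high-content imaging of Hoechst 33342 and betaIII-tubulin/Alexa Fluor-488 labelling in human iPSC glutamatergic neurons. Activity fitted relative to DMSO.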

[20] = CCTE_Mundy_HCI_iCellGluta_NOG_NeuriteCount: CCTE's Neurite Outgrowth Assay in iCellGluta cells for Neurite Count, Mundy Lab (AID 2284342);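 also: chemical exposure about 48 hours starting 2 hours after plating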

Measured: AC50

CCCCC(CC)COC(=O)c1cc(Br)c(Br)c(Br)c1Br (stereo not given)
inactive: [1]

O=S1OC[C@@H]2[C@H](CO1)[C@]1(Cl)C(Cl)=C(Cl)[C@]2(Cl)C1(Cl)Cl (stereo not given in full)
inactive: [2] | [3]

COP(=S)(OC)SCC(=O)N(C)C=O
inactive: [1] | [2]

O=[As]O
inactive: [12] | [13]
active: [4] 5 µM | [5] 3.32 µM | [6] 4.43 µM | [7] 2.79 µM | [8] 3.59 µM | [9] 2.61 µM | [10] 6.1 µM | [11] 2.74 µM

CNC(=O)Oc1cccc(C(C)C)c1
inactive: [1] | [3]

[O-][Cl+3]([O-])([O-])O
inactive: [1] | [14] | [15] | [16] | [12] | [13] | [17]

Cn1nc(C(F)(F)F)c(CS(=O)(=O)C2=NOC(C)(C)C2)c1OC(F)F
inactive: [6] | [7] | [8] | [10] | [12] | [17] | [19] | [20]
active: [4] 15.1 µM | [5] 84.9 µM | [9] 77.1 µM | [11] 31.3 µM | [13] 50.1 µM | [18] 50 µM

CCOP(=O)(OCC)SCSC(C)(C)C
inactive: [4] | [6] | [10] | [12] | [17] | [19]
active: [5] 75.4 µM | [8] 84.1 µM | [9] 62.1 µM | [18] 9.83 µM | [20] 21.9 µM

FC(F)(F)c1ccc(OCCCOc2c(Cl)cc(OCC=C(Cl)Cl)cc2Cl)nc1
inactive: [1] | [3]

CC(=O)[O-].CC(=O)[O-].O.O.O.[Pb+2]
inactive: [15] | [16] | [8]
active: [14] 17.7 µM

CC(=O)[O-].[Tl+]
active: [4] 9.92 µM | [5] 59.5 µM | [6] 25.3 µM | [8] 50 µM | [9] 50 µM | [11] 15.4 µM | [13] 30.9 µM | [18] 2.79 µM | [19] 31.3 µM | [20] 2.26 µM
inactive: [7] | [17]

C[n+]1ccc(-c2cc[n+](C)cc2)cc1
active: [15] 202 µM | [16] 189 µM | [4] 0.947 µM | [5] 29.6 µM | [6] 1.21 µM | [7] 85.1 µM | [9] 50 µM | [11] 0.763 µM
inactive: [14] | [10] | [13]

CCOP(=O)(OCC)SCSCC
inactive: [4] | [6] | [7] | [12] | [13] | [17] | [19]
active: [5] 78.6 µM | [8] 89 µM | [9] 84.1 µM | [18] 49.8 µM | [20] 49.8 µM

CCOP(=O)(O)OCC
inactive: [1] | [2]

O=C1CCO1
inactive: [1] | [2] | [3]

CC1(C)C(C=C(Cl)Cl)C1C(=O)O[C@H](C#N)c1cccc(Oc2ccccc2)c1 (stereo not given in full)
inactive: [8] | [10] | [13] | [18] | [17] | [19] | [20]
active: [4] 12.8 µM | [5] 80 µM | [6] 12.3 µM | [7] 23.3 µM | [9] 80 µM | [11] 10.1 µM | [12] 1.32 µM

C#CCN(C)[C@H](C)Cc1ccccc1
inactive: [4] | [5] | [6] | [9] | [10] | [11] | [18] | [19] | [20]

C/C(=C/C=C/[C@@H](C)C(=O)O)[C@H]1CN[C@H](C(=O)O)[C@H]1CC(=O)O
inactive: [14] | [15] | [16] | [17]

CCOP(=O)(Oc1cnc(C(C)(C)C)nc1)OC(C)C (stereo not given)
inactive: [4] | [5] | [6] | [7] | [8] | [9] | [10] | [11] | [12] | [13] | [17] | [19] | [20]
active: [18] 28.8 µM

COP(=S)(Oc1cc(Cl)c(Br)cc1Cl)c1ccccc1 (stereo not given)
inactive: [2] | [3]

CC1(C)[C@@H](C=C(Cl)Cl)[C@@H]1C(=O)O[C@@H](C#N)c1ccc(F)c(Oc2ccccc2)c1
inactive: [4] | [5] | [6] | [7] | [8] | [9] | [10] | [12] | [18] | [17] | [19] | [20]
